# Experimental data: PubChem BioAssay
# Activity calls are given as the source filed them. Unless noted, no rule for the calls is given here.
# Legend:
# [1] = resazurin metabolic signal in HepG2 cells – cell-based, resazurin fluorescence, 24 h, PK04 Diversity Set, profiling panel (AID 1172); settings: HepG2 viability, higher = more signal
# [2] = budding yeast growth changes without added modifier – OD600, strain BY4716, 24 h, basal condition, primary screen (AID 1173); settings: S. cerevisiae BY4716 growth, OD600, 24 h; higher = more signal, called active from +8 up or from −8 down
# [3] = viability profiling in MM1S myeloma cells – cell-based, resazurin fluorescence, basal, 24 h, PK04 Diversity Set, profiling panel (AID 1174); settings: higher = more signal, called active from +8 up or from −8 down;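 also: MM1S multiple myeloma cell line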
# [4] = target: Dihydroorotate dehydrogenase (quinone), mitochondrial (Plasmodium falciparum (isolate 3D7)) (UniProt Q08210); test: inhibition of P. falciparum DHODH – biochemical, C-terminal His tag, absorbance 600 nm, primary screen (AID 1175); settings: PfDHODH enzyme, DCIP absorbance 600 nm; higher = more signal, called active from +8 up or from −8 down;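 also: recombinant parasite enzyme with a five histidine tag at its C terminus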
# [5] = inhibition of PAO1 biofilm formation – strain PAO1, LB-PBS medium, absorbance 600 nm, primary screen (AID 1176); settings: P. aeruginosa PAO1 growth/biofilm, A600, 12 h; higher = more signal
# [6] = growth modulation of vineyard yeast isolate – strain RM11-1a, OD600, basal, 24 h, primary screen (AID 1177);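 also: cultures grown under basal conditions with no added stressor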; settings: S. cerevisiae RM11-1a growth, OD600, 24 h; higher = more signal, called active from +8 up or from −8 down
# [7] = growth of efflux-deficient E. coli DRC39 – strain DRC39, OD650, 24 h, E. coli filamentation inducers, primary screen (AID 1178);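 also: growth measured as culture turbidity by optical density at 650 nm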; settings: E. coli DRC39 acrAB, higher = more signal, called active from +8 up or from −8 down
# [8] = growth of efflux-deficient E. coli DRC39 – strain DRC39, OD650, 48 h, E. coli filamentation inducers, primary screen (AID 1179);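 also: screen aims at cell division blockers that make cells filament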; settings: E. coli DRC39 delta-acrAB growth, higher = more signal, called active from +8 up or from −8 down
# [9] = viability profiling in RPMI8226 myeloma cells – cell-based, resazurin fluorescence, basal, 24 h, PK04 Diversity Set, profiling panel (AID 1180); settings: higher = more signal;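 also: RPMI8826 multiple myeloma cell line at 5000 cells per well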
# [10] = target: E3 ubiquitin-protein ligase XIAP (Homo sapiens) (UniProt P98170); test: small molecules binding XIAP protein – biophysical, small-molecule microarray, fluorescence 635 nm, primary screen (AID 1181); settings: higher = more signal;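 also: score merges 667 nm emission and signal to noise over triplicate slides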
# [11] = test system: XIP peptide (Xip251-270) binding; test: XIP fragment 251-270 binding compounds – biochemical, small-molecule microarray, fluorescence 635/667 nm, 0.1 µg/mL protein, primary screen (AID 1182); settings: fluorescent protein binding, 635 nm, higher = more signal, called active from +8 up or from −8 down
# XIP peptide (Xip251-270) = test: compounds binding XIP fragment 251-270 – biochemical, small-molecule microarray, fluorescence 635/667 nm, 0.5 µg/mL protein, primary screen (AID 1183); settings: fluorescence 635 nm, higher = more signal
# [12] = blood-stage malaria parasite viability loss – strain 3D7, DAPI fluorescence, 100 nL, primary screen (AID 1184);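 also: parasites grown inside human red blood cells in medium with human serum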; settings: P. falciparum 3D7 growth, 3 d, higher = more signal
# [13] = target: Homeobox protein Hox-A13 (Mus musculus) (UniProt Q62424); test: disruptors of Hoxa13 oligonucleotide interaction – biochemical, fluorescence polarization, labeled oligonucleotide, primary screen (AID 1185); settings: Hoxa13:DNA binding, 15 min, higher = more signal, called active from +8 up or from −8 down
# [14] = blockers of DNA damage checkpoint Chk1 activation – imaging, HeLa, hydroxyurea, phospho-Chk1 antibody, percent positive cells, primary screen (AID 1186); settings: hydroxyurea-induced phospho-Chk1 immunofluorescence imaging, higher = more signal
# [15] = blockers of DNA damage checkpoint Chk1 activation – imaging, HeLa, hydroxyurea, phospho-Chk1 nuclear intensity, primary screen (AID 1187); settings: hydroxyurea-induced phospho-Chk1 immunofluorescence imaging, higher = more signal
# Sequence of E3 ubiquitin-protein ligase XIAP (Homo sapiens) (P98170 whole entry, looked up, the tested form may be a part): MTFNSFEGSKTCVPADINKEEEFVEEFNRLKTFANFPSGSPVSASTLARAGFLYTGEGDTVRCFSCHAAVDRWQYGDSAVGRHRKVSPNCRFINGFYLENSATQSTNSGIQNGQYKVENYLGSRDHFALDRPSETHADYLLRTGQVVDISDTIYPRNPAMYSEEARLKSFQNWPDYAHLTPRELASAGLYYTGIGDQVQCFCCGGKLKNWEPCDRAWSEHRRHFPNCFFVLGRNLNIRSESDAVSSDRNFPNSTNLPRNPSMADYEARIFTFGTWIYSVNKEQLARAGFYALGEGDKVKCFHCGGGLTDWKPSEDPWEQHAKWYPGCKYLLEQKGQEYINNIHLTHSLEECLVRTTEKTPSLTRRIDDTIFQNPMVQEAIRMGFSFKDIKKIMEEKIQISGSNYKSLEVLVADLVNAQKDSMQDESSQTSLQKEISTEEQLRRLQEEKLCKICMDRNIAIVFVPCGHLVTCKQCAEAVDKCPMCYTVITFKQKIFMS
# Sequence of Dihydroorotate dehydrogenase (quinone), mitochondrial (Plasmodium falciparum (isolate 3D7)) (Q08210 whole entry, looked up): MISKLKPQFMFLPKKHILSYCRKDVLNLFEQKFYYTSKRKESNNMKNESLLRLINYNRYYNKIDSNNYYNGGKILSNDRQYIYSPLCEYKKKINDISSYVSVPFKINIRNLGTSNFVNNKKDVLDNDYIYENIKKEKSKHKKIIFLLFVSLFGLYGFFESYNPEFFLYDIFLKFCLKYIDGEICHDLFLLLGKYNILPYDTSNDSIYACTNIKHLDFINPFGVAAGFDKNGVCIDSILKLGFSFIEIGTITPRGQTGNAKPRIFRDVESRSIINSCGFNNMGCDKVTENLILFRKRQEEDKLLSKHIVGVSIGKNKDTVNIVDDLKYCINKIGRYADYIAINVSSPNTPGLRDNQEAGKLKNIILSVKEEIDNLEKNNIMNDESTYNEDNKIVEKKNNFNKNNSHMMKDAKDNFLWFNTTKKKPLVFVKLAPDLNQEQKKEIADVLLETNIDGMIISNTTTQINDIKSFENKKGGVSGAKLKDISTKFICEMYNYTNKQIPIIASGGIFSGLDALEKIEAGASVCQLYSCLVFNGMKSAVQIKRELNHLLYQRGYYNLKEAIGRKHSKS
# Sequence of Homeobox protein Hox-A13 (Mus musculus) (Q62424 whole entry, looked up): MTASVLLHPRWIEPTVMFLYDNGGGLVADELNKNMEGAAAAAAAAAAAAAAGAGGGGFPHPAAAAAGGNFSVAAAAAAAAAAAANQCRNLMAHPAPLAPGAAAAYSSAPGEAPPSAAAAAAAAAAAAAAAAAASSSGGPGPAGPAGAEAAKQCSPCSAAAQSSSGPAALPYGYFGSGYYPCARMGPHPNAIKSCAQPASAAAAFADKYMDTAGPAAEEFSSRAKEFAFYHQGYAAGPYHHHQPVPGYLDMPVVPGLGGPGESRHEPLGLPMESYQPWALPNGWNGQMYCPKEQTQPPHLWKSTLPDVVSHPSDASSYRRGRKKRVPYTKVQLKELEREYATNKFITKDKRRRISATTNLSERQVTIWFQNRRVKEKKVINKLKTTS
SMILES,z-score [1],z-score [2],z-score [3],composite z-score [4],z-score [5],z-score [6],z-score [7],z-score [8],z-score [9],composite z-score [10],composite z-score [11],composite z-score (XIP peptide (Xip251-270)),z-score [12],z-score [13],z-score [14],z-score [15]
C[C@]1(C(=O)NCC(F)(F)F)c2ccccc2C(=O)N(Cc2ccc(OC(F)(F)F)cc2)[C@H]1c1ccc(CO)cc1,0.2,-0.139 (inactive),-0.296 (inactive),0.182 (inactive),1.48 (inactive),-0.353 (inactive),-0.414 (inactive),-1 (inactive),0.14,0.212,0.102 (inactive),0.564,-0.231,-3.96 (inactive),0.01 (inactive),-0.125 (inactive)
CN(C)C(=O)[C@@]1(CCS(=O)(=O)c2ccccc2)N=C(c2ccc(OCCCO)cc2)O[C@H]1c1ccccc1N=[N+]=[N-],-0.679,0.135 (inactive),-0.517 (inactive),-0.926 (inactive),-0.0558 (inactive),-0.241 (inactive),-0.068 (inactive),0.0077 (inactive),-1.68,-0.0676,0.266 (inactive),0.723,-2.56,-5.61 (inactive),-0.268 (inactive),-0.701 (inactive)
CN(C)CCCC[C@@H]1NC(=O)[C@@H]2C[C@H](C(=O)NCCCCCCNC(=O)CS)[C@H](c3cccc(OCCO)c3)N2C1=O,-0.725,-0.103 (inactive),-0.196 (inactive),-0.264 (inactive),0.268 (inactive),-0.491 (inactive),0.303 (inactive),0.94 (inactive),0.117,-0.0052,0.602 (inactive),0.667,-0.391,-2.01 (inactive),0.134 (inactive),-0.332 (inactive)
CN(C)CCCNC(=O)[C@@H]1c2ccccc2C(=O)N(C2Cc3ccccc3C2)[C@H]1c1ccc(CO)cc1,-0.785,-0.944 (inactive),0.0257 (inactive),-0.487 (inactive),0.444 (inactive),-0.632 (inactive),0.615 (inactive),0.597 (inactive),0.461,0.0345,-0.233 (inactive),0.677,-1.09,0.84 (inactive),-0.765 (inactive),-0.961 (inactive)
COCCCNC(=O)[C@@H]1c2ccccc2C(=O)N(Cc2cc(C(F)(F)F)cc(C(F)(F)F)c2)[C@H]1c1ccc(CO)cc1,-0.249,-0.65 (inactive),-0.0193 (inactive),0.721 (inactive),0.196 (inactive),-0.432 (inactive),0.153 (inactive),0.304 (inactive),0.431,0.0871,-0.313 (inactive),-0.903,-1.14,-3.22 (inactive),-0.334 (inactive),-0.768 (inactive)
C=C(COC)/C(=C/C[C@H](OC(=O)c1ccncc1)c1ccc(OCCO)cc1)c1cc(C(=O)OC)ccc1OC,0.672,0.194 (inactive),-0.163 (inactive),-1.46 (inactive),-0.505 (inactive),-0.402 (inactive),-0.0988 (inactive),0.33 (inactive),-0.316,0.177,-0.202 (inactive),0.667,-3.05,-4.65 (inactive),0.203 (inactive),0.159 (inactive)
COCCCNC(=O)[C@@H]1c2ccccc2C(=O)N(C2CCCCC2)[C@H]1c1ccc(CO)cc1,0.559,-0.32 (inactive),0.614 (inactive),-0.271 (inactive),0.745 (inactive),-0.611 (inactive),0.0359 (inactive),-0.122 (inactive),0.505,-0.0773,-0.209 (inactive),0.339,-1.76,-0.837 (inactive),0.226 (inactive),-0.182 (inactive)
C=CCC(OC(C)=O)[C@@H]1[C@@H](N(Cc2cccc3ccccc23)C(=O)c2ccc(-c3ccccc3)cc2)c2cc(OCCCO)ccc2N1C(=O)c1ccc2ccccc2n1 (stereo not given in full),-0.0049,0.493 (inactive),0.623 (inactive),-0.318 (inactive),0.35 (inactive),-0.634 (inactive),-0.267 (inactive),-0.174 (inactive),0.485,-0.0102,-0.268 (inactive),0.0494,-0.198,-1.17 (inactive),0.116 (inactive),-0.14 (inactive)
COC(=O)[C@@]1(Cc2ccccc2)[C@@H]2[C@@H](CC(=O)[C@H]2CC(=O)C(=O)N(C)C)CN1C(=O)c1ccccc1,0.166,1.55 (inactive),-1.18 (inactive),0.823 (inactive),0.535 (inactive),1.02 (inactive),-0.49 (inactive),-0.0021 (inactive),-0.0757,0.0464,-0.282 (inactive),-0.0913,-1.23,-4.98 (inactive),0.273 (inactive),0.082 (inactive)
COC(=O)[C@@]1(Cc2ccc(F)cc2)[C@H]2c3cc(C(=O)N(C)C)n(CCO)c3C[C@H]2CN1C(=O)c1ccccc1,-0.359,-0.092 (inactive),-0.438 (inactive),-0.844 (inactive),0.865 (inactive),-0.251 (inactive),-0.356 (inactive),-0.0099 (inactive),-0.0323,0.49,1.79 (inactive),0.39,0.196,-4.71 (inactive),-0.0514 (inactive),0.138 (inactive)
